The panel holds about 83,000 compounds, 20% with a hit somewhere; the sample as a whole holds those more often.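 96-well plates, one dose, 48 hours. Percent growth reported; active if below 10.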 Values without a mark were called inactive. Calls of active or inactive are those of the source.

For this experiment, the system named is HL-60(TB) leukemia. As to the kind of experiment: NCI-60 one-dose screen, 48 h (100 = growth as untreated, 0 = no growth, -100 = all killed). To be noted: 10 µM unless noted.
For the compound `COC(=O)C(Cc1ccccc1)Nc1nc(NC(Cc2ccccc2)C(=O)OC)nc(N2CCOCC2)n1` (centres undefined), the growth is 103%.
Then `CCOC(=O)c1c(NC(=O)c2cccc(C(F)(F)F)c2)sc2cc(O)ccc12`, with 46.9%; and `CCN1C(=S)N(CC)C2C1NN=C1SC(c3ccccc3)=CC(=O)N12` (centres undefined), with 86.9%.
In the case of `CN(C)c1ncc(/C=C2\SC(=S)N(Cc3ccccc3Cl)C2=O)s1`, the growth is 94%.
The value for `Cc1ccc(-c2cc3nc(C(Cl)Cl)nc(-c4ccccc4)n3n2)cc1` was 55.1%; that for `CCOC(=O)C(=O)/C(=C\c1ccc(Cl)cc1)C(=O)N1C(=S)NC(=O)C1CC(C)C` (centres undefined) was 111%; that for `Cc1cccc2sc(/N=C(\N)C(Cl)(Cl)Cl)nc12` was 103%.
The value for `CS(=O)(=O)c1ccc2c(c1)c1c(n2Cc2ccc(Cl)cc2)CCCC1` was 70.5%; that for `CO/N=C1\CCc2c(sc(NC(=O)c3cccc(C(F)(F)F)c3)c2C(N)=O)C1` was 70.3%; that for `C/C(=C(/c1ccc(O)cc1)c1ccc(OCCN(C)C)cc1)c1ccc(Cl)cc1` was 21.8%.
Take `CC(=O)C1=C(C)NC(NNc2ccccc2)=NC1c1ccc([N+](=O)[O-])cc1` (centres undefined): the growth was 88.3%.
As to `CCOC(=O)C1=C(C)N=C2Sc3ccccc3N2C1c1ccccc1` (centres undefined), the growth was 61.9%.
On to `CCN(CC)CCN1C(=O)c2c(c3c4cc(Br)ccc4[nH]c3c3ccc4ccccc4c23)C1=O`, for which the growth is -35% (active).
As to `Cc1nc2ncc(-c3ccc4ncnc(NCc5ccccc5)c4c3)cc2[nH]1`, the growth was 109%.
Then `CCCCCCCCCCCC(=O)NC(C)(C)C(=O)N1CCCC1C(=O)NC(C)(C)C(=O)NC(C)(C)C(=O)N1CCCC1C(=O)NC(C)(C)C(=O)NC(C)(C)C(=O)N1CCCC1C(=O)NC(C)C(=O)NCCC(=O)NC(C)C(=O)NC(C)(C)C(=O)NC(C)(C)C(=O)NC(C)(C)C(=O)NCCC(=O)NC(C)(C)C(=O)NC(C)(C)C(=O)NC(C)(C)C(=O)NC(C)C(=O)NCCC(=O)O` (centres undefined), with -66.3% (active); and `CSc1ccc(/C(=N/N=C(N)N)c2ccc(Cl)cc2)cc1`, with -45.1% (active); and `O=C(Nc1cccc(Cl)c1)Nc1nc2cc([N+](=O)[O-])ccc2o1`, with 52.7%.
Then `CCNC(=O)Oc1ccc(/C(=C(/C)c2ccc(Cl)cc2)c2ccc(OCCN(C)C)cc2)cc1`, with 52.7%.
The value for `C=C1CC[C@@H]2[C@]3(C)COC(c4ccccc4)O[C@@H]3CC[C@@]2(C)[C@@H]1C/C=C1/C(=O)OC[C@H]1O` (some centres undefined) was 48.9%; that for `CC(C)(C)c1ccc(-c2nnc(-c3nc4ccccc4nc3Cl)o2)cc1` was 13.6%; that for `O=C(NCCNc1cc(-c2cn(-c3ccccc3)nc2-c2cccc(O)c2)ccn1)Nc1ccc(Cl)c(C(F)(F)F)c1` was 84.2%.
Take `NS(=O)(=O)c1ccc(Nc2nc(SCC(=O)c3ccc(Cl)cc3)nc3ccccc23)cc1`: the growth is 103%.
For the compound `N#Cc1nc(-c2ccc(Cl)cc2)oc1N1CCC(S(=O)(=O)N2CCOCC2)CC1`, the growth was 112%.
Regarding `Cn1cc2c(c1)-c1c(sc3nc(-c4ccc(NC(=O)Nc5cc(C(C)(C)C)on5)cc4)cn13)CC2`, the growth was 12.4%.
The value for `COc1ccc(CC(C)=C(c2ccc(OCCN3CCCC3)cc2)c2ccc(OCCN3CCCC3)cc2)cc1` was -64.2% (active).
On to `O=C(NNc1nc2cc(F)c(F)cc2n2c(CN3CC4CNCC4C3)ccc12)c1ncccn1` (centres undefined), for which the growth is -30.7% (active).
Take `NC(=O)c1c(NC(=O)c2ccc(C(F)(F)F)cc2)sc2c1CCC(=O)C2`: the growth was 6.39% (active).
For `Oc1ccc(CSc2nnc(-c3cnccn3)o2)c2cccnc12`, the growth is -11.5% (active).
Then `COC(=O)C[Se]C(=O)Cc1c(C)n(C(=O)c2ccc(Cl)cc2)c2ccc(OC)cc12`, with -20.9% (active); and `COc1ccccc1C(=O)CSc1nc(Nc2ccc(S(N)(=O)=O)cc2)c2ccccc2n1`, with 94.5%.
Turning to `CCNC(=NCCCN(C)C)N/C(N)=N/c1nc2ccccc2s1`, the growth was 90.9%.
In the case of `O=C(Nc1cccc(-c2nc(-c3ccc(NC(=O)c4cccnc4)cc3Cl)no2)c1)Nc1ccc(NC(=O)C2CC2)c(C(F)(F)F)c1`, the growth is -41.5% (active).
The value for `COc1cc(C(=O)c2cc(C(C)=O)c3ccc(C)cn23)cc(OC)c1OC` was 8.8% (active); that for `CC(=O)N1N=C(c2cc3ccccc3oc2=O)CC1c1cn(-c2ccccc2)nc1-c1ccc(C)cc1` (centres undefined) was 107%.
